Source: PubChem (National Center for Advancing Translational Sciences (NCATS))
ALDH1A1 inh – blocks purified human ALDH1A1 activity; hit rate 7.3% among 220,000; AID 1030; Potency, µM (titrated, usually from 75.3 µM), without a hit: at the highest dose activity, negative = inhibition, hits mostly inhibitors; Purified ALDH1A1, NADH fluorescence, propionaldehyde substrate;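 also: potency is read from the fitted curve at half-maximal effect; plate controls were no enzyme wells and a reference inhibitor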
JMJD2E inh – inhibitors of human JMJD2E histone demethylase | JMJD2E catalytic domain, FDH-coupled NADH fluorescence (FDH is formaldehyde dehydrogenase) | AID 2147 | B2RXH2 | Potency, µM (doses to about 57.1 µM), inactives show at the top dose activity change, negative = inhibition, usual class: inhibitors | hit rate 1.6% among 230,000;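 also: potency is read from the fitted curve at half-maximal effect; 0% = wells with enzyme and -100% = buffer wells without enzyme; nearly all actives have a fitted effect of over 50% in size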
Target sequence (B2RXH2 1-337 limits assumed): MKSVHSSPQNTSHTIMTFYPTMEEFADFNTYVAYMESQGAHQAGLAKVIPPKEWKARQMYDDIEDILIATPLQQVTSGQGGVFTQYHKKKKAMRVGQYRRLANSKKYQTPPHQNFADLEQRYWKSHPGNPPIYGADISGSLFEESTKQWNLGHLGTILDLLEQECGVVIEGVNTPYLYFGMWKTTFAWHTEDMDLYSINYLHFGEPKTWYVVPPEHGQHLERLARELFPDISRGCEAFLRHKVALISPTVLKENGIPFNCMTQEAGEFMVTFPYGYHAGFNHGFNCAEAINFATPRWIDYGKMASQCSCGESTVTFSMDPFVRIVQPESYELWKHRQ
HPGD block – HPGD (human) dehydrogenase inhibition; P15428; purified HPGD, NADH fluorescence kinetic, PGE2 substrate; Potency, µM, for inactives: at the top dose activity change, negative = inhibition, actives largely listed as inhibitors; hit rate 4.3% among 150,000; also: potency is read from the fitted curve at half-maximal effect
Target sequence (P15428 whole entry, looked up): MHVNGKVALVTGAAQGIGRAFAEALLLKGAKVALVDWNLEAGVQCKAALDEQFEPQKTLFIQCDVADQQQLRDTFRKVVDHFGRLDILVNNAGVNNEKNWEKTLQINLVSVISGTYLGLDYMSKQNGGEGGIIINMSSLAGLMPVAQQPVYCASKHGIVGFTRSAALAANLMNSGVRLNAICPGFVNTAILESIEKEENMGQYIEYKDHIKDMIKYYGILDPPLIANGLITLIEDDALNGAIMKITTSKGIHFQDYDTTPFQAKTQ
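NADH formation kinetics: reaction with 30 uM PGE2 and 1 mM NAD+ (final), 20 nM enzyme, Tris-HCl pH 8 with Tween 20, after 15 min compound preincubation at room temperature. Fluorescence change, last versus first of five reads.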
PNC assembly inh – blocks assembly of the perinucleolar compartment; PC3M PTB-GFP, PNC prevalence imaging, 16 h; hits give low values; activity change (PNC), negative = inhibition, % at 10 µM; hit rate 3.1% among 140,000; AID 2417;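 active = readout at or below -70, meaning at least 70% loss of cells showing the perinucleolar compartment, a nuclear body marking cancer cells; inconclusive = readout between -30 and a set limit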;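 also: plate controls were DMSO wells for no effect and camptothecin positive control wells for full effect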
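PC3M cells stably expressing PTB-GFP, 750–1000 cells/well, treated 16 h at 37 °C with compound (23 nl of library stock), in duplicate. After paraformaldehyde fixation and Hoechst stain, imaged at 20x; PNC prevalence scored by image analysis.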
Numbers without * were called inactive; ! = a repeat was not active; [ ] = remark or other dose. A selection: hits, their analogues and other compounds. The true share with any hit is near 11%. Unless noted, calls follow the shape of the dose curve; as a rule, active = well fitted inhibition curve with a large enough effect (not every such curve was filed as active); inconclusive = small, poorly fitted or top-dose-only effect, or another doubt; inactive = no such curve, though single readings can be large or run the other way. Unless noted, % is scaled to controls: 0 for no effect and ±100 for the full control effect.

For COCCn1c(=S)[nH]c2cc(C(=O)NCCCN3CCOCC3)ccc2c1=O the results were ALDH1A1 inh 15.8µM*, JMJD2E inh -1.4%, HPGD block -15.0% and PNC assembly inh 8.0.
For COc1cccc([C@@H]2Oc3ccc(Br)cc3C(=O)[C@H]2OC(=O)NCCOc2ccccc2)c1 the results were ALDH1A1 inh -0.2%, JMJD2E inh inconclusive and HPGD block -7.2%.
For Cc1ccccc1N(CC(N)=O)S(C)(=O)=O the results were ALDH1A1 inh 6.4%, JMJD2E inh -3.2%, HPGD block -7.4% and PNC assembly inh 19.5.
`CNC(=O)[C@H](C)[C@H]1C[C@]1(C)[C@H](NC(=O)OCc1ccccc1)c1ccccc1` gave ALDH1A1 inh 7.94µM*, JMJD2E inh 0.8% and HPGD block -11.4%.
For N#Cc1ccccc1Sc1ccccc1C(=O)OCc1nnc(-c2ccccc2)o1 the results were ALDH1A1 inh -4.3%, JMJD2E inh -6.1%, HPGD block 8.91µM* and PNC assembly inh -5.4.
For Cc1ccccc1C(=O)N1CCN(c2ccc([N+](=O)[O-])c(NCc3cccnc3)c2)CC1 the results were ALDH1A1 inh 15.8µM*, JMJD2E inh -7.1%, HPGD block -12.6% and PNC assembly inh 42.9.
COc1cccc(C(=O)CN(C(=O)c2ccc(Cl)c(Cl)c2)N2C(=O)c3ccccc3C2=O)c1 was read as ALDH1A1 inh 14.1µM*, JMJD2E inh 1.8%, HPGD block -8.2% and PNC assembly inh inconclusive.
O=C(NC1CC1)C1CCN(c2ccc(S(=O)(=O)N3CCOCC3)cc2Cl)CC1 was read as ALDH1A1 inh 6.6%, JMJD2E inh 1.6%, HPGD block 25.1µM* and PNC assembly inh -2.3.
`O=[N+]([O-])/C(C(Cl)=C(Cl)Cl)=C(/NC1CC1)Sc1ccccc1` gave ALDH1A1 inh 17.8µM* and JMJD2E inh -13.1%.
CCOC(=O)C1(CCCc2ccccc2)CCN(C(=O)C(C)n2cncn2)CC1 (configuration not stated) was read as ALDH1A1 inh 7.08µM* and JMJD2E inh -4.5%.
`Cc1ccc(C(C#N)c2ccc(Cl)nn2)cc1` (configuration not stated) gave ALDH1A1 inh 8.91µM* and JMJD2E inh 4.4%.
Screening O=C(NCCc1ccccc1)C1CCN(S(=O)(=O)N2CCCC2)CC1 returned ALDH1A1 inh inconclusive, JMJD2E inh -4.0%, HPGD block -9.4% and PNC assembly inh 0.2.
`O=C(CN1C(=O)CCC1=O)c1ccc(-c2ccccc2)cc1` gave ALDH1A1 inh 3.4%, JMJD2E inh 10.4%, HPGD block -27.9% and PNC assembly inh -81.6*.
CCOc1cc(/C=N/O)cc(Cl)c1OC was read as ALDH1A1 inh 20.0%, JMJD2E inh 4.9%, HPGD block -18.4% and PNC assembly inh 23.5.
For Cc1ccc(S(=O)(=O)NN=C2C3CC4CC(C3)CC2C4)cc1[N+](=O)[O-] the results were ALDH1A1 inh 17.8µM*, JMJD2E inh -1.9%, HPGD block -17.0% and PNC assembly inh 16.2.
CSC1=N/C(=C\c2c(F)cccc2Cl)C(=O)S1 was read as ALDH1A1 inh -9.2%, JMJD2E inh -5.2%, HPGD block 4.47µM* and PNC assembly inh 59.4.
O=C(CNS(=O)(=O)c1ccc(Cl)cc1)OCC(=O)N1CCCc2ccccc21 was read as ALDH1A1 inh 11.1%, JMJD2E inh 1.7% and PNC assembly inh inconclusive.
Screening N#Cc1c(NC(=O)C2CCCO2)sc2c1CCCCCC2 (configuration not stated) returned ALDH1A1 inh 14.1µM*, JMJD2E inh 6.1%, HPGD block inconclusive and PNC assembly inh -26.3.
Screening COc1ccc(NC(=O)CC2C(=O)N(C)C(=S)N2CCc2ccccc2)cc1 (configuration not stated) returned ALDH1A1 inh 0.891µM*, JMJD2E inh -13.0%, HPGD block -5.5% and PNC assembly inh inconclusive.
Cc1[nH]c2ccccc2c1N=Nc1cccc(C(=O)O)c1 was read as ALDH1A1 inh -3.4%, JMJD2E inh 9.6%, HPGD block -16.4% and PNC assembly inh inconclusive.
`Cc1ccccc1-n1c(SC2CCOC2=O)nnc1-c1ccncc1` (configuration not stated) gave ALDH1A1 inh -3.2% and JMJD2E inh 6.6%.
`Cc1ccccc1C(=O)NC(=S)Nc1ccccc1N1CCCC1` gave ALDH1A1 inh 25.1µM* and JMJD2E inh -5.6%.
COC(=O)[C@@H]1CC2=CC(=O)CC[C@]2(C)[C@@]23O[C@@H]2C[C@@]2(C)[C@H](CC[C@@]24CCC(=O)O4)[C@@H]13 was read as ALDH1A1 inh -0.6% and HPGD block -13.0%.
For O=C1C2CCCN2C(c2ccccc2)N1c1ccc(Cl)cc1 (configuration not stated) the results were ALDH1A1 inh 2.7%, JMJD2E inh 7.3%, HPGD block 4.4% and PNC assembly inh inconclusive.
For COc1ccccc1CC(=O)N1CCCc2ccccc21 the results were ALDH1A1 inh 1.8%, JMJD2E inh 8.9%, HPGD block -1.6% and PNC assembly inh -7.7.
For O=C(O)CCC(=O)N1CCc2cc(S(=O)(=O)Nc3ccc4c(c3)OCCO4)ccc21 the results were ALDH1A1 inh 6.9%, JMJD2E inh -1.2%, HPGD block 25.1µM* and PNC assembly inh 19.2.
Screening O=C(Nc1cccc(Cl)c1)ON=C1c2ccccc2-c2ccccc21 returned ALDH1A1 inh -8.4%, JMJD2E inh -9.7%, HPGD block -21.9% and PNC assembly inh -14.1.
Screening CC(C)c1ccc(NC(=S)NNC(=O)c2cccs2)cc1 returned ALDH1A1 inh 20µM* and JMJD2E inh 19.7%.
`CCOC(=O)Cc1csc(NC(=O)CCS(=O)(=O)Cc2ccccc2)n1` gave ALDH1A1 inh 20µM*, JMJD2E inh 1.4%, HPGD block -3.9% and PNC assembly inh 29.4.
For CCCC(O)(CCN1CCCCC1)c1ccc(OCC)cc1 (configuration not stated) the results were ALDH1A1 inh 0.891µM*, JMJD2E inh 4.6%, HPGD block -2.3% and PNC assembly inh 10.3.
For Cn1cc(-c2nc3cnc(Oc4ccccc4)nc3n(Cc3cccs3)c2=O)c2ccccc21 the results were ALDH1A1 inh 4.5%.
COc1ccccc1C1CC(c2ccco2)=NN1S(C)(=O)=O (configuration not stated) was read as ALDH1A1 inh inconclusive and JMJD2E inh 6.7%.
Screening N=C(N)C(N=Nc1ccccc1)C(=N)N (configuration not stated) returned ALDH1A1 inh 1.6%[13.5 µM] and HPGD block -8.2%.
Screening C=CCNc1cnn(-c2ccc(C)cc2)c(=O)c1Sc1ccc(C)cc1 returned ALDH1A1 inh 10µM* and JMJD2E inh inconclusive.
Screening O[C@@H](C1=C/C(=C\c2ccncc2)c2ccccc21)c1ccncc1 returned ALDH1A1 inh -0.8%[13.5 µM] and HPGD block -1.1%.
Cc1cc2oc(=O)cc(Cn3nnc(-c4ccc(Cl)cc4)n3)c2cc1C(C)C was read as ALDH1A1 inh -15.5%, JMJD2E inh inconclusive, HPGD block inconclusive and PNC assembly inh inconclusive.
